A selection: hits, their analogues and other compounds. The true share with any hit is near 7.6%.
Cy5 interf NS3h: counter-screen for HCV NS3 helicase inhibitors: fluorescence interference | Cy5-dT15 DNA with NS3h; actives lie on both sides; signal over control mean, under 1 quenches | fluorescence interference ratio at 100 µM | 6% of 16,000 active;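 active = compound fluorescence over control fluorescence at most 0.8, a quencher, or at least a set upper limit, an enhancer; inactive = ratio between 0.8 and the set upper limit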
HCV NS3h FP: hepatitis C NS3 helicase inhibition, primary screen; NS3h Cy5-dT15 DNA binding, fluorescence polarization; AID 687043; inhibition, % at 100 µM; 1.6% of 16,000 active;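 active = inhibition above the average over every tested compound plus 3 SD, cut at about 40% in these data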
Active calls of the source: *.

SMILES	Cy5 interf NS3h	HCV NS3h FP
CCOc1ccccc1NC(=O)CN(c1ccc(OC)c(Cl)c1)S(C)(=O)=O	1.02	15.7
CC1=NN(C(=O)c2ccc(Cl)cc2)C(O)(c2cccnc2)C1 (stereo unspecified)	0.964	-3.5
O=C1c2cccc3cccc(c23)C(=O)N1/N=C\c1ccc(O)cc1	1.03	6.7
CC1=C(C)CC(C(=O)Nc2ccc(N3C(=O)c4ccccc4C3=O)cc2)C(C(=O)O)C1 (stereo unspecified)	0.919	5.2
CCN(C(=O)c1cc2cc(Cl)cc(Cl)c2oc1=O)c1ccccc1	1.07	2.9
Cn1ccnc1SCC(=O)Nc1cccc(C(F)(F)F)c1	0.764*	9.6
O=C(COc1ccc(Cl)cc1)Nc1ccccc1[N+](=O)[O-]	1.07	27.3
Cc1nc(-c2ccccc2)nc2[nH]ccc(=O)c12	0.796*	4.0
Cc1ccc(C)c(NC(=O)c2ccc([N+](=O)[O-])cc2)c1	0.688*	7.7
O=C1NC(=O)/C(=C/c2ccc(OC(=O)c3ccccc3I)cc2)S1	1.15	7.8
CCOc1ccccc1N1C(=O)NC(=O)/C(=C/C=C/c2ccco2)C1=O	1.18	42.7*
O=C1NN(c2ccc(Cl)c(Cl)c2)C(=O)/C1=C/c1ccc(Cl)c([N+](=O)[O-])c1	0.87	36.6
O=C(NNC(=O)c1ccccc1[N+](=O)[O-])c1ccc(NC(=O)c2ccccc2[N+](=O)[O-])cc1	0.958	1.2
CCOC(=O)C1=C(C)NC2=C(C(=O)CCC2)C1c1coc2ccc(Cl)cc2c1=O (stereo unspecified)	0.962	1.4
O=C(COc1ccc([N+](=O)[O-])cc1)Nc1ccc(-c2nc3ccccc3s2)c(O)c1	1.03	0.3
O=C1c2ccccc2C(=O)N1/N=C\c1c(O)ccc2ccccc12	0.623*	8.7
COCCNC(=O)c1ccc(CN(c2ccccc2)S(C)(=O)=O)cc1	0.722*	17.7
COc1cc(/C=N/N2CCN(Cc3ccc(C)cc3)CC2)cc(Br)c1O	0.841	1.7
NS(=O)(=O)c1ccc(N=Cc2ccc[nH]2)cc1	1.06	1.0
O=C(COc1cccc2ccccc12)Nc1ccncc1	0.802*	7.8
CCN(CC)c1ccc(Nc2cc(C)c(C#N)c3nc4ccccc4n23)cc1	1.03	4.5
CC1CCN(C(=O)c2ccccc2)CC1	0.677*	-1.5
N#C/C(=C\c1ccc(-c2ccc(Cl)cc2)o1)C(=O)Nc1cccc2ncccc12	0.547*	-41.5
CCn1c(-c2ccc([N+](=O)[O-])cc2)n[nH]c1=S	0.978	-2.8
Cc1c(NC(NC(=O)COc2ccccc2)C(Cl)(Cl)Cl)c(=O)n(-c2ccccc2)n1C (stereo unspecified)	0.862	12.9
SMILES	Cy5 interf NS3h	HCV NS3h FP
Cc1ccc(S(=O)(=O)N(CC(C)C)CC(C)C)cc1	0.943	5.0
CS(=O)(=O)N1CCN(C(=O)c2ccc(-c3ccccc3)cc2)CC1	0.622*	0.3
COC(=O)c1ccccc1NC(=O)CN(c1ccc(C)cc1)S(C)(=O)=O	0.994	10.8
CC(C)OC(=O)C(C(=O)C(F)(F)F)c1cc(NS(=O)(=O)c2ccc(F)cc2)ccc1O (stereo unspecified)	0.951	10.9
CCOC(=O)c1c(-c2ccccc2)oc2cc(Br)c(OC(=O)c3ccco3)cc12	0.945	8.8
O=C1C(=O)N(Cc2ccc(F)cc2)c2ccc(Br)cc21	0.929	3.2
COc1cccc(OCCOCCOc2cccc(OC)c2)c1	0.925	6.6
CCOc1cc(C=O)cc(I)c1OCc1ccccc1Cl	0.642*	8.7
CC1=NN(C(=O)c2ccc([N+](=O)[O-])cc2)C(O)(c2ccc(Cl)cc2)C1 (stereo unspecified)	0.98	18.2
O=C(NCc1cccnc1)c1ccc2ccccc2c1	1.16	3.6
O=C(c1nn2c(c1Br)NC(c1cccs1)CC2C(F)(F)F)N1CCCc2ccccc21 (stereo unspecified)	0.702*	14.2
Cc1ccc(C(=O)Nc2ccc(S(=O)(=O)N3CCCC3)cc2)cc1	1.11	10.0
Cc1cc(=O)n2c([nH]c3ccccc32)c1C(=O)O	0.786*	30.0
COc1ccc2c(=O)c(Oc3ccc(C(C)(C)C)cc3)coc2c1	0.96	-5.0
O=C1C(=C2c3ccccc3C(=O)C2C2c3ccccc3Oc3ccccc32)C(=O)c2ccccc21 (stereo unspecified)	0.796*	-2.5
CS(=O)(=O)c1ccc2nc(NC(=O)c3ccc(Cl)c(Cl)c3)sc2c1	0.712*	-25.7
CCCC(=O)Nc1ccc(Cl)cc1C(=O)O	0.972	-10.5
CCOC(=O)c1cnn2c(C(F)(F)F)cc(-c3ccco3)nc12	1.01	2.8
O=C1/C(=C/c2cccc3ccccc23)SC(=S)N1C1CCS(=O)(=O)C1 (stereo unspecified)	0.995	7.6
Cc1ccc(OCc2nnc(NC(=O)c3ccccc3)s2)c(C)c1	1.1	3.1
CCOc1ccc2ccc(OCC)c(/C=C3/SC(=S)NC3=O)c2c1	1.03	-2.0
Cc1oc(C(=O)O)cc1COc1ccc2oc3ccccc3c2c1	0.98	-0.9
C/C(=N/N=C1\NC(=O)C(CC(=O)Nc2ccc(Cl)cc2Cl)S1)c1ccc(F)cc1 (stereo unspecified)	1.22*	-17.3
CS(=O)(=O)N(CC(=O)O)c1ccc(Cl)cc1	1.1	3.6
Cc1ccc(-c2nc3ccccc3s2)cc1NC(=O)c1cccc([N+](=O)[O-])c1	0.993	-9.4
SMILES	Cy5 interf NS3h	HCV NS3h FP
O=C1/C(=C/c2ccccc2O)SC(=S)N1Cc1ccco1	1.01	17.4
COC(=O)c1cc(Nc2nc3ccccc3nc2NS(=O)(=O)c2ccccc2)ccc1Cl	0.689*	21.3
COc1cc(OC)c(OC)cc1CN1CCN(S(C)(=O)=O)CC1	1.01	-15.6
O=C(CC(c1ccccc1)c1ccccc1)Nc1ccc(Cl)cn1	0.655*	8.7
Cc1cccc(-c2nc3cc(NC(=O)COc4ccccc4[N+](=O)[O-])ccc3o2)c1	0.524*	14.2
CCOC(=O)Cc1cc(-c2ccccc2)nc2ccc3ccccc3c12	1.02	2.5
CCOC(=O)C1CCCN(C2CC(=O)N(c3ccc(C)cc3)C2=O)C1 (stereo unspecified)	1.25*	7.2
CCOC(=O)c1c(C)oc2cc(Br)c(OC(=O)c3ccc([N+](=O)[O-])cc3)cc12	0.919	11.1
Cc1cccc(NC(=O)C(=O)NCc2ccccc2Cl)c1C	0.776*	18.9
CC(Oc1ccccc1)C(=O)Nc1cccc(Br)c1 (stereo unspecified)	0.961	4.2
O/N=C1\c2ccccc2/C(=N\O)C1c1ccccc1	1.16	10.0
COc1cc(NC(C)=O)c(Cl)cc1NC(=O)c1ccccc1	1.05	3.8
COc1ccc(/C(C)=N\N=C(\C)c2ccc(OC)cc2OC)c(OC)c1	0.666*	15.9
NC(=O)CN(c1cccc([N+](=O)[O-])c1)S(=O)(=O)c1ccccc1	0.977	9.6
Cc1ccc(NC(=O)/C(=C/c2ccccc2)c2ccccc2)cc1C	0.654*	14.2
C/C(NCCc1ccccc1)=C(/C#N)C(N)=O	1.02	2.1
Cc1[nH]c2c(C)cccc2c(=O)c1CCC(=O)O	1.09	-2.8
CCOC(=O)c1ccc(NC(=O)CN(c2ccc(OCC)cc2)S(=O)(=O)c2ccc(SC)cc2)cc1	1.05	8.2
O=[N+]([O-])c1ccccc1NC(=NS(=O)(=O)c1ccc(Cl)cc1)c1ccccc1	0.69*	19.5
COc1cc(/C=N\N2CCN(Cc3cccc4ccccc34)CC2)cc(Br)c1O	0.98	10.4
O=[N+]([O-])c1cc(-n2ncnc2-c2cccc(Cl)c2)ccc1F	0.943	0.3
CC1=C(C(=O)Nc2cccc(Cl)c2C)C(c2ccc(Cl)cc2)NC(=S)N1 (stereo unspecified)	1.13	-0.3
